According to PubChem BioAssay AID1259319 (Sanford-Burnham Center for Chemical Genomics, 2017):
In all, about 3,000 compounds went through this assay and about 1,800 (60%) were called active.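 Rule for the calls: active = activation at or above a set limit, or at least 3 SD above the negative control mean; inactive = the rest.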 So high a share suggests a set chosen from earlier hits. Only a sample is shown.

Molecular target: Nuclear receptor subfamily 1 group D member 1 (Homo sapiens) (UniProt P20393)
Sequence (P20393 whole entry, looked up): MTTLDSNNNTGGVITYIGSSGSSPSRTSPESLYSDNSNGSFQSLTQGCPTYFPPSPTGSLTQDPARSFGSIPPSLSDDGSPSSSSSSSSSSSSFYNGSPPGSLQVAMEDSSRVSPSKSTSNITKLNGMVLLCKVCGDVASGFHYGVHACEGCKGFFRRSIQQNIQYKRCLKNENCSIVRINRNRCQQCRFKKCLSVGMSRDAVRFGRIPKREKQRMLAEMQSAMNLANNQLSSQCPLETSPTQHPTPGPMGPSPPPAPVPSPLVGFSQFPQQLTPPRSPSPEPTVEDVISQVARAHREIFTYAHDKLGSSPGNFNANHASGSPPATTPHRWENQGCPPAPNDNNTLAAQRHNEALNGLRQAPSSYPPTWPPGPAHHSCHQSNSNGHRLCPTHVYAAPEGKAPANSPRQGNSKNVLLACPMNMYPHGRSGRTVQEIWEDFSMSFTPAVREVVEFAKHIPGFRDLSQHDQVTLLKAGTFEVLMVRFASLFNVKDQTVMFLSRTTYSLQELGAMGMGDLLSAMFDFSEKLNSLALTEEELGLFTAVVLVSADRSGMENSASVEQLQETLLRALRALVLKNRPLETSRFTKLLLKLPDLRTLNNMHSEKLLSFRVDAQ
Experiment: modulators of Rev-erb alpha DNA binding, confirmation, biochemical, FITC-DNA, fluorescence polarization, single point (AID 1259319);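 note: 0% = 35 nM protein with DMSO and 100% = 750 nM protein high control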
Settings: 90 min, at 25 µM, active compounds read high

Compound	activation
COC(=O)CN(CCCl)P1(=O)OCCCN1CCCl (configuration not stated)	-6.07% (inactive)
COc1ccccc1N=Nc1c(O)[nH]c(=S)[nH]c1=O	41% (active)
